# Values joined by “and” are separate entries in the source; they are usually repeats but may differ in a detail not shown here. Equal entries are not always repeated. The whole screen tested about 6,400 compounds, of which about 610 (9.5%) were called active. No stated cut-off is given here; in the data, active means activity change below about -70%; inconclusive means no clear call, values can overlap the other calls; inactive means above that. The entries come from a sample that favours actives as a whole.
# Assay: T. gondii ME49Luc in HeLa cells, luciferase assay, 72 h, no IFN-y (AID 1259421)
# Conditions: hits give low values, concentration not given here
row,Structure (SMILES),"activity change, negative = inhibition"
1,CNCCn1c(=O)c2cc(OC)c(OC)cc2c2cnc3cc4c(cc3c21)OCO4,-94.2% (active)
2,O=C(Nc1ccccc1)C12CC1/C(=N\O)c1ccccc1O2 (stereo not given),7.7% (inactive) and 0.127% (inactive)
3,Nc1ccc(-c2ccc3ncc4ccc(=O)n(-c5cccc(C(F)(F)F)c5)c4c3c2)cn1,-76.7% (active)
4,COc1ccccc1N1CCN(CC(C(=O)NC(C)(C)C)c2ccccc2)CC1 (stereo not given),6.24% (inactive)
5,Cc1cc(OCC(=O)O)cc(C)c1Cc1ccc(O)c(C(C)C)c1,1.47% (inactive)
6,CCCC1OC2CC3C4CCC5=CC(=O)C=CC5(C)C4C(O)CC3(C)C2(C(=O)CO)O1 (stereo not given),-4.58% (inactive)
7,NC(=O)CC[C@H](NC(=O)Cc1ccccc1)C(=O)O,16.1% (inactive)
8,Nc1nc(-c2ccccc2)c(Br)c(=O)[nH]1,3.15% (inactive)
9,c1ncc(CCCC2CCNCC2)[nH]1,2.3% (inactive)
10,NC(=S)N/N=C/c1ccncc1,6.58% (inactive)
11,CC[C@H](CO)Nc1nc(NCc2ccc(-c3ccccn3)cc2)c2ncn(C(C)C)c2n1,-75.6% (active)
12,CO[C@@H]1COCC[C@@H]1N[C@@H]1CC[C@@](C(=O)N2CCc3ncc(C(F)(F)F)cc3C2)(C(C)C)C1,3.98% (inactive)
13,Cc1ccc(/C(=C\CN2CCCC2)c2ccccn2)cc1,0.786% (inactive) and 2.04% (inactive)
14,COc1c(-c2coc3cc4c(cc3c2=O)CC(OC(C)=O)C(C)(C)O4)ccc2c1C=CC(C)(C)O2 (stereo not given),-72.4% (active)
15,O=C(N[C@H]1CCN(C(=O)c2cc(C(F)(F)F)cc(C(F)(F)F)c2)[C@H](Cc2ccc(Cl)cc2)C1)c1ccnc2ccccc12,25.3% (inactive)
16,COC1=CC(=O)C(=O)C/C1=C\C=C\c1ccccc1,-4.53% (inactive)
17,C=CC(C)(O)CC[C@@H]1[C@@]2(C)CCCC(C)(C)C2CC[C@@]1(C)O (stereo not given in full),13.1% (inactive)
18,C=COCC(F)(F)F,2.78% (inactive)
19,CCCCCCCCN1C(=O)C(C(C)=O)=C(C)C1(C)O (stereo not given),12.4% (inactive)
20,CC(C)(C#N)c1ccc(N2C(=O)OCc3cnc4ccc(-c5cnc6ccccc6c5)cc4c32)cc1,-90.7% (active)
21,CC(C)CCNc1ncccc1C(=O)N1CCN(Cc2ccccc2)CC1,7.68% (inactive)
22,CCc1cc(Cl)c(OC)c(C(=O)NCC2CCCN2CC)c1O (stereo not given),0.175% (inactive)
23,Nc1ncnc2c1ncn2[C@@H]1O[C@H](C[C@@H](N)CC[C@H](N)C(=O)O)[C@@H](O)[C@H]1O,-5.35% (inactive)
24,CCCCCCc1ccc(O)cc1O,10.9% (inactive)
25,COc1ccc(C(=O)/C=C/c2ccccc2)cc1,157% (inactive)

row,Structure (SMILES),"activity change, negative = inhibition"
1,CC(=O)OC[C@H]1O[C@@H](n2ccc(=O)[nH]c2=O)[C@H](OC(C)=O)[C@@H]1OC(C)=O,8.3% (inactive)
2,C=C1CC[C@H](O)C/C1=C/C=C1\CCC[C@]2(C)[C@@H]([C@H](C)CC[C@@H](O)C(C)(C)O)CC[C@@H]12,1.97% (inactive)
3,CN(CCc1ccc(Cl)c(Cl)c1)CCN1CCCC1,14.6% (inactive)
4,CC1(C)[C@@H](O[C@H]2O[C@H](C(=O)O)[C@@H](O)[C@H](O)[C@@H]2O[C@@H]2O[C@H](C(=O)O)[C@@H](O)[C@H](O)[C@H]2O)CC[C@@]2(C)[C@H]3C(=O)C=C4[C@@H]5C[C@@](C)(C(=O)O)CC[C@]5(C)CC[C@@]4(C)[C@]3(C)CC[C@@H]12,5.63% (inactive)
5,Cc1ccc(C(=O)N(CCCN)[C@@H](c2oc3cc(Cl)ccc3c(=O)c2Cc2ccccc2)C(C)C)cc1,-80.4% (active)
6,CCC[C@H](NC(=O)[C@@H]1[C@H]2CCC[C@H]2CN1C(=O)[C@@H](NC(=O)[C@@H](NC(=O)c1cnccn1)C1CCCCC1)C(C)(C)C)C(=O)C(=O)NC1CC1,-72.4% (active)
7,O=C(O)c1ccc(Nc2ncc3c(n2)-c2ccc(Cl)cc2C(c2c(F)cccc2F)=NC3)cc1,-36.4% (inactive)
8,Nc1nc(Nc2ccc3c(c2)CC[C@@H](N2CCCC2)CC3)nn1-c1cc2c(nn1)-c1ccccc1CCC2,-85.1% (active)
9,CN[C@@H]1C(OC2[C@H](O[C@H]3[C@H](O)[C@@H](O)[C@H](N=C(N)N)[C@@H](O)[C@@H]3N=C(N)N)OC(C)[C@]2(O)CO)OC(CO)C(O)C1O (stereo not given in full),3.82% (inactive)
10,C=CC(=O)Nc1cc(Nc2nccc(-c3cn(C)c4ccccc34)n2)c(OC)cc1N(C)CCN(C)C,-63.1% (inactive)
11,Cc1ccccc1C(=O)Nc1ccc(C(=O)N2CCCC(O)c3cc(Cl)ccc32)c(C)c1 (stereo not given),7.82% (inactive)
12,COc1cc(OC)c2c(=O)cc(-c3ccccc3)oc2c1,147% (inactive)
13,CCN(CC)C(=O)c1cccc(C)c1,17.6% (inactive) and -3.28% (inactive)
14,CN1C(CC(=O)c2ccccc2)CCCC1CC(O)c1ccccc1 (stereo not given),6.13% (inactive) and 6.36% (inactive)
15,c1cc(-c2cnn3cc(-c4ccc(OCCN5CCCCC5)cc4)cnc23)ccn1,-69.4% (inactive)
16,NCCCCCCNS(=O)(=O)c1cccc2ccccc12,3.17% (inactive)
17,CC(C)(C)NCC(O)COc1cccc2c1CCCC2=O (stereo not given),12.5% (inactive) and -6.73% (inactive)
18,O=C1Cc2c([nH]c3ccc(Br)cc23)-c2ncccc2N1,206% (inactive)
19,OCCN1CCN(CC/C=C2/c3ccccc3Sc3ccc(C(F)(F)F)cc32)CC1,-74.2% (active)
20,N=C(N)S/C=C\C(=O)O,28% (inactive)
21,O=C(O)c1cc(-c2ccccc2)nc2ccccc12,42.2% (inactive) and 11.3% (inactive)
22,N#Cc1ncccn1,3.94% (inactive)
23,COc1cc2ncnc(Nc3cccc(Cl)c3)c2cc1OC,-46.3% (inactive)
24,O=C1Nc2cc(Cl)ccc2Oc2ccccc21,13.7% (inactive)
25,O=C(c1c(O)c2ccc(Cl)cc2[nH]c1=O)C1CC1,3.48% (inactive) and 5.32% (inactive)
